# In PubChem BioAssay AID431 (Sanford-Burnham Center for Chemical Genomics, 2006):
# Screen size: about 63,000 compounds; about 1,100 (1.7%) were called active.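 How the source made its calls: active means compounds whose percent cytotoxicity in the single-dose primary screen, scaled between solvent and toxic-drug controls, exceeds 50; inactive means the rest.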 The full list was thinned out, with actives kept by preference. Potency and affinity values are given separately.
# Test: cytotoxicity in KRAS-transformed pancreatic duct cells, primary screen, cell-based, fluorescence, HTS (AID 431);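 further: 0% = DMSO solvent wells and 100% = doxorubicin-treated wells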
# Settings: HPDE-C7K KRASV12 cells, Alamar Blue viability, 48 h; at 10 µM; hits give high values
row,Structure (SMILES),cytotoxicity
1,Cc1cc(C)nc(NS(=O)(=O)c2ccccc2)n1,16.4% (inactive)
2,O=C(c1ccco1)N1CCN(c2ncnc3c2[nH]c2ccccc23)CC1,21.1% (inactive)
3,COc1ccc2cc(CN(CCc3ccccc3)Cc3nnnn3Cc3ccco3)c(=O)[nH]c2c1,33.5% (inactive)
4,CCc1ccccc1S(=O)(=O)Cc1ccc(C(=O)NCC2CCCO2)o1 (centres undefined),-0.8% (inactive)
5,COCCNC(=O)c1ccccc1-c1ccccc1C(=O)O,7.4% (inactive)
6,COc1ccc(NS(=O)(=O)c2ccc(Oc3ncccn3)cc2)cc1,18.2% (inactive)
7,CCOC(=O)c1cc2c(=O)n3cccc(C)c3nc2n(CCc2ccccc2)c1=N,-6.7% (inactive)
8,COc1cccc(N2CCN(Cc3nc4ccccc4c(=O)[nH]3)CC2)c1,4.2% (inactive)
9,CC(C)(C)c1cc(CN2CCN(CCO)CC2)cc(C(C)(C)C)c1O,-4.4% (inactive)
10,Cc1ccc(-c2nc3ccccc3o2)cc1NC(=O)c1ccc2c(c1)OCO2,-8.2% (inactive)
11,COc1cc(C2CC(=O)C=C(O)C2)cc(OC)c1OC (centres undefined),-10% (inactive)
12,O=c1[nH]c(C(F)(F)F)nc2ccccc12,-18.7% (inactive)
13,O=C(c1nc2nc(-c3ccc(Cl)cc3)cc(C(F)(F)F)n2n1)N1CCOCC1,3.6% (inactive)
14,N#CC1=C(N)C(C#N)(C#N)[C@H](c2ccoc2)[C@H]2CN(Cc3ccccc3)CC=C12,81.4% (active)
15,N=c1c(C(=O)NCc2ccccc2)cc2c(=O)n3ccccc3nc2n1Cc1ccco1,38.6% (inactive)
16,CS(=O)(=O)N1CCC(c2noc(-c3ccc(C(F)(F)F)cc3)n2)CC1,0.2% (inactive)
17,COc1cc2c(O)c3c(c(-c4ccc5c(c4)OCO5)c2cc1OC)C(=O)OC3,99.9% (active)
18,CCCOC(=O)CSC1=C(C#N)C(c2ccc3c(c2)OCO3)CC(=O)N1 (centres undefined),61.7% (active)
19,COC(=O)CC1Oc2ccccc2N(Cc2ccc(C)cc2)C1=O (centres undefined),1.3% (inactive)
20,CCCCc1ccc(-c2ccc(C)cc2O)nc1,-28% (inactive)
21,N#Cc1c(/N=C/c2ccco2)sc2c1CCC2,0.3% (inactive)
22,Cc1nc2ccc3nc(NC(=O)c4ccc5c(c4)OCCO5)sc3c2s1,-0.1% (inactive)
23,COc1ccc(N=C2SC(C(=O)Nc3ccc4c(c3)OCO4)CC(=O)N2C)cc1 (centres undefined),-25% (inactive)
24,CCOC(=O)c1csc(NC(=O)c2ccccc2)n1,-0.2% (inactive)
25,COc1cc(OC)cc(C(=O)Nc2ccc(-c3nc4ccccc4o3)cc2)c1,73.9% (active)
26,Cc1cccn2c(=O)c3cc(C(=O)N4c5ccccc5CC4C)n(C)c3nc12 (centres undefined),77.7% (active)
27,O=C(CN1C(=O)COc2ccccc21)c1ccc(Cl)cc1,-0.2% (inactive)
28,CSc1nc(N2CCOCC2)c2ccccc2n1,9.1% (inactive)
29,CC(=O)Nc1cc2c(cc1C(=O)c1ccc(C)cc1)OCCO2,0.7% (inactive)
